FECH block: human FECH heme synthesis enzyme inhibition; P22830; purified FECH, Ni-mesoporphyrin absorbance 550 nm; calls only at 10 µM (by protocol); 20,000 tested, 3.3% active; AID 1671448;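 active means enzyme reaction rate more than 3 SD below the solvent-only control wells on the same plate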;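 further: lower slope than DMSO wells means FECH inhibition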
Target sequence (P22830 whole entry, looked up): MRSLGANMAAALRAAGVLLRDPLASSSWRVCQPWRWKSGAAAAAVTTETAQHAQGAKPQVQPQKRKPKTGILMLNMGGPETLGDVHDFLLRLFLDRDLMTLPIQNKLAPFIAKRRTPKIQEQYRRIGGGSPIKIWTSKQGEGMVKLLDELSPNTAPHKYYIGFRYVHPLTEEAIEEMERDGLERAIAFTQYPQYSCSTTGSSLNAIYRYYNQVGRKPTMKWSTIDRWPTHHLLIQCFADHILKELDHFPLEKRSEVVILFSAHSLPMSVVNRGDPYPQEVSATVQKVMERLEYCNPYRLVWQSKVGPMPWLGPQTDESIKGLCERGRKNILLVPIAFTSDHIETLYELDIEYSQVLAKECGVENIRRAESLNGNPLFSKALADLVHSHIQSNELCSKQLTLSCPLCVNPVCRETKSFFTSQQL
Calls only. The sample as a whole holds a higher share of hits than the screen did.

Results for C=CCNC(=O)COc1nc(CC)nc2onc(-c3ccc(F)cc3)c12 ?
FECH block: inactive

Results for Cc1ccc(CN2CC(C(=O)NCc3cc(C(C)C)on3)CC2=O)cc1 (stereo not drawn) ?
FECH block: inactive

Results for Cc1ccc(Nc2nc(NCC(C)C)nc3c2cnn3-c2ccccc2)cc1 ?
FECH block: inactive

What do the screens show for `Cc1cccc(-c2nc3nc(CN4CCCCC4C)cc(=O)n3[nH]2)c1` (stereo not drawn)?
FECH block: active

What do the screens show for `O=C(c1cccs1)N1CC[C@@H](c2ccc3ccccc3c2)[C@H](O)C1`?
FECH block: active

How did CC(=O)N1c2ccc(S(=O)(=O)N3CCOCC3)cc2CC1C(=O)NCCN1CCCC1 (stereo not drawn) do in these assays?
FECH block: active

Results for Cc1ccc(C2=CC(c3ccc(Cl)cc3)n3nc(NC(=O)C(C)C)nc3N2)cc1 (stereo not drawn) ?
FECH block: inactive

What do the screens show for `CCc1c(C)nc2ncnn2c1Sc1ccc(NC(=O)Nc2ccc(OC)cc2OC)cc1`?
FECH block: active

What do the screens show for `Cc1cc(N2CCCC2)nc(Nc2ccc(NC(=O)C3CCCCC3)cc2)n1`?
FECH block: inactive

What do the screens show for `COc1ccc(N2C(=O)CCS2(=O)=O)cc1S(=O)(=O)N1CCC(C)CC1`?
FECH block: inactive

What do the screens show for `Cc1ccc2cc(-c3noc(CCC(=O)N4CCCC(C)C4)n3)c(=O)[nH]c2c1` (stereo not drawn)?
FECH block: inactive

How did COc1ccc(-c2nccn2C2Cc3ccccc3C2)c(OC)c1 do in these assays?
FECH block: inactive

Results for Cc1cccc(CN2CCCN(CC(=O)NC3CCCC3)S2(=O)=O)c1 ?
FECH block: inactive

Results for Cc1cc(-c2c(-c3ccccc3)ncn2Cc2cn3c(C)cccc3n2)n[nH]1 ?
FECH block: inactive

How did O=C(NCCN1CCCc2ccccc21)C1CCCN1c1nnc(N2CCCC2=O)s1 (stereo not drawn) do in these assays?
FECH block: inactive

What do the screens show for `CN(C)CC1(O)CCCN(CCCOc2ccc(F)cc2)CC1` (stereo not drawn)?
FECH block: inactive

How did O=C(CN1c2ccc(Br)cc2-c2ccccc2S1(=O)=O)N1CCc2ccccc2C1 do in these assays?
FECH block: inactive

Results for COc1ccc(Cl)cc1S(=O)(=O)N1CCN(c2cc(-c3cccc(C)c3)ncn2)CC1 ?
FECH block: inactive

Results for CCCNC(=O)c1nc[nH]c1C(=O)NCc1ccccc1 ?
FECH block: inactive

What do the screens show for `CCOc1ccc(Nc2nc(N3CCCCC3)nc3c2cnn3-c2ccccc2)cc1`?
FECH block: inactive

What do the screens show for `COc1ccc(CNc2nc3nc(CNc4cccc(OC)c4)cc(=O)n3[nH]2)cc1`?
FECH block: inactive

How did COc1cccc(-c2cc(N3CCN(S(=O)(=O)c4ccc(Br)cc4)CC3)ncn2)c1 do in these assays?
FECH block: inactive

How did CC(CN1CCOCC1)NCc1csc(-c2cnccn2)n1 (stereo not drawn) do in these assays?
FECH block: inactive

How did CCN(C(=O)c1coc(COc2ccc(OC)cc2)n1)[C@H]1COC[C@@H]1O do in these assays?
FECH block: inactive

How did O=C(NCCN1CCCOC1=O)C1CCN(Cc2ccco2)CC1 do in these assays?
FECH block: inactive

Results for Cc1ccc2nc(C3CCCN3CCCn3ccnc3C)[nH]c2c1 (stereo not drawn) ?
FECH block: inactive

What do the screens show for `Cc1cc(C)c(NC(=O)CN2CCN(Cc3ccc(F)cc3)S2(=O)=O)c(C)c1`?
FECH block: active

How did O=c1cc(CNc2ccccc2)nc2nc(NCc3ccc(Cl)cc3)[nH]n12 do in these assays?
FECH block: inactive

What do the screens show for `Cc1nc(CN2CCN(c3nccc(C4CCCC4)n3)CC2)no1`?
FECH block: inactive

Results for O=C1CN(Cc2ccccc2Cl)S(=O)(=O)c2ccccc2N1Cc1ccc(Cl)cc1 ?
FECH block: inactive

Results for CN(C)CCNC(=O)c1nc[nH]c1C(=O)NCc1ccccn1 ?
FECH block: inactive

How did CC(C)NC(=O)CN1c2ccc(Br)cc2-c2ccccc2S1(=O)=O do in these assays?
FECH block: active

Results for Cc1cc(C)c(NC(=O)CN2CCN(Cc3ccccc3C)S2(=O)=O)c(C)c1 ?
FECH block: inactive

What do the screens show for `CC(C)NCc1cc(=O)n2[nH]c(NCc3ccccc3)nc2n1`?
FECH block: inactive

How did O=C1CCC2(CCN1)CCN(C(=O)C/C=C/c1ccccc1)CC2 do in these assays?
FECH block: inactive

Results for CC(C)c1nc(CN(C)C(=O)CCC(=O)NC2CCCC2)cs1 ?
FECH block: inactive

What do the screens show for `Cc1ccc(NC(=O)CN2CCN(Cc3cc(C)ccc3C)S2(=O)=O)cc1`?
FECH block: inactive

Results for COc1ccc(Nc2nc(N3CCCC3)nc3c2cnn3-c2ccccc2)cc1 ?
FECH block: active

How did Cc1cccc(NCc2nc3nc4c(c(=O)n3[nH]2)CCC4)c1C do in these assays?
FECH block: active

What do the screens show for `Cc1ccc(CN2CCCN(CC(=O)Nc3c(C)cc(C)cc3C)S2(=O)=O)cc1`?
FECH block: active

Results for CCN1C(SCC(=O)NCc2ccc(C)cc2)=NS(=O)(=O)c2ccccc21 ?
FECH block: active

How did CC(C)c1ccc2c(c1)-c1ccccc1S(=O)(=O)N2CC(=O)N1CC(=O)Nc2ccccc21 do in these assays?
FECH block: inactive

What do the screens show for `COCC(NC(=O)CCn1c(C)cc2ccccc21)c1ccnn1C` (stereo not drawn)?
FECH block: inactive

Results for COCCN(Cc1cccs1)C(=O)c1cc2ccccc2o1 ?
FECH block: inactive

What do the screens show for `O=C(CNCCS(=O)(=O)N1CCCC1)NC1CCCCCCC1`?
FECH block: inactive

How did CCN1C(SCC(=O)Nc2ccc3c(c2)OCCO3)=NS(=O)(=O)c2ccccc21 do in these assays?
FECH block: inactive

Results for Cc1ccc(C(=O)Nc2ccc(Nc3nc(C)cc(N(C)C)n3)cc2)cc1 ?
FECH block: inactive

What do the screens show for `CCCc1cc(=O)n2[nH]c(CNc3ccc(OCC)cc3)nc2n1`?
FECH block: inactive

What do the screens show for `CC1CCN(S(=O)(=O)c2ccc3nc(Nc4ccc(S(N)(=O)=O)cc4)ccc3c2)CC1`?
FECH block: inactive

What do the screens show for `Cc1nc2c(c(=O)n1C)CCN(C(=O)CCc1ccccc1O)CC2`?
FECH block: inactive

What do the screens show for `CCc1ncc(CN2CCC(CNC(=O)C3CCCCC3)C2)cn1` (stereo not drawn)?
FECH block: inactive

Results for Clc1ccc2oc(CN3CCCC3c3ccccn3)nc2c1 (stereo not drawn) ?
FECH block: inactive

How did CN(CCO)c1nc(Nc2ccc(Cl)cc2)c2cnn(-c3ccccc3)c2n1 do in these assays?
FECH block: active

What do the screens show for `COc1ccc(NC(=O)CN2CCCN(Cc3ccc(C)cc3)S2(=O)=O)c(OC)c1`?
FECH block: inactive

Results for COc1ccc(N(Cc2nc3nc(C)c(Cl)c(C)n3n2)C(=O)c2ccccc2)cc1 ?
FECH block: inactive

Results for CC(C)c1cc(=O)n2[nH]c(CNc3ccc(Br)cc3)nc2n1 ?
FECH block: active

Results for CCn1c(=O)n(CCOc2ccc(F)cc2)c(=O)c2cnc(-c3ccc(OC)cc3)nc21 ?
FECH block: inactive

How did COc1cccc(-c2[nH]ncc2C(=O)N2CCC3(CCNC(=O)CC3)CC2)c1 do in these assays?
FECH block: inactive

What do the screens show for `Cn1nc(-c2nccn2CCc2n[nH]c(=O)[nH]2)c2c(Cl)cccc21`?
FECH block: inactive

How did CCCc1cc(=O)n2[nH]c(CNc3cccc(OC)c3)nc2n1 do in these assays?
FECH block: active
